Data published in PubChem BioAssay.
Activity calls are given as the source filed them.

Assays:
[1] = binders of probe aFSTL3 on microarray, primary screen, stem cell growth factor project, biochemical, small-molecule microarray, fluorescence 635/667 (AID 1064); conditions: higher = more signal;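 also: measures binding of the biotinylated anti-FSTL3 antibody to printed compounds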
[2] = binders from COS7 lysate, DM2A8 probe, primary screen, torsin A project, cell lysate, small-molecule microarray, fluorescence 635/667 (AID 1065); conditions: higher = more signal, COS7 lysate expressing mutant human TOR1A
[3] = binders of probe aFGF2 on microarray, primary screen, stem cell growth factor project, biochemical, small-molecule microarray, fluorescence 635/667 (AID 1067); conditions: higher = more signal;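 also: measures binding of biotinylated aFGF2 protein to printed compounds on slides; z-score merges feature fluorescence and signal-to-noise across triplicate slides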
[4] = binders of probe aFGF10 on microarray, primary screen, stem cell growth factor project, biochemical, small-molecule microarray, fluorescence 635/667 (AID 1071); conditions: higher = more signal;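 also: score merges 667 nm spot intensity and signal to noise from triplicate slides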
[5] = target: Neurogenic locus notch homolog protein 2 (Homo sapiens) (UniProt Q04721); test: Notch2 binders on small-molecule microarrays, primary screen, biochemical, small-molecule microarray, 635 nm fluorescence, stem cell growth factors (AID 1073); conditions: Notch2 binding, higher = more signal
[6] = target: Pro-neuregulin-1, membrane-bound isoform (Homo sapiens) (UniProt Q02297); test: NRG1 binders on small-molecule microarrays, primary screen, psychiatric disease protein project, biochemical, small-molecule microarray, fluorescence 635/667 (AID 1075); conditions: NRG1 binding, 635 nm fluorescence, higher = more signal;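 also: score combines 667 nm spot fluorescence with signal to noise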
Pro-neuregulin-1, membrane-bound isoform (Homo sapiens), sequence (Q02297 whole entry, looked up, the tested form may be a part, canonical isoform): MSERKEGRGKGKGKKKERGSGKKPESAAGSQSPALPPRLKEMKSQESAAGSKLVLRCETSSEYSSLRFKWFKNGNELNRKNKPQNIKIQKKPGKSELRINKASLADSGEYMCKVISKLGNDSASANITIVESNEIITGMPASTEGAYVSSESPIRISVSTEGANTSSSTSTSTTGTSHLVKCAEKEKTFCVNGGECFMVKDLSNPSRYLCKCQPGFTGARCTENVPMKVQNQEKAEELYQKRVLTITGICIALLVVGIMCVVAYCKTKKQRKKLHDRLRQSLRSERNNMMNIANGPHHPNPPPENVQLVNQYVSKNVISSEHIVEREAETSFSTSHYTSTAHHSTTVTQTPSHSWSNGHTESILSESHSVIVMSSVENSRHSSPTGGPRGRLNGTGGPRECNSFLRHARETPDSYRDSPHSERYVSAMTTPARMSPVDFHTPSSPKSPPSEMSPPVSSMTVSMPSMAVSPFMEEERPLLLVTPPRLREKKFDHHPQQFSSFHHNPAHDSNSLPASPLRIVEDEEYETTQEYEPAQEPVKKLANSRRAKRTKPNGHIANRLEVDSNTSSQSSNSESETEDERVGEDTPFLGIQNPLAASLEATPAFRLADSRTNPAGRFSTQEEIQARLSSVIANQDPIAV

[7] = test system: Neuregulin-1 EGF-like domain; test: binders of neuregulin-1 EGF-like domain, primary screen, biochemical, small-molecule microarray, 635 nm fluorescence (AID 1081); conditions: small-molecule microarray binding, higher = more signal;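 also: binding of the protein to compounds printed on small-molecule microarray slides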
[8] = FRG1 promoter luciferase signal modulators, primary screen, FRG1 inhibition for FSHD, cell-based, C2C12 myotubes, firefly/Renilla luciferase, luminescence (AID 1084); conditions: higher = more signal, called active from +8 up or from −8 down
[9] = binders of probe aFST on microarray, primary screen, stem cell growth factor project, biochemical, small-molecule microarray, fluorescence 635/667 (AID 1086); conditions: higher = more signal;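 also: score merges 667 nm fluorescence with signal-to-noise of each printed compound spot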
[10] = binders of probe aHhip on microarray, primary screen, stem cell growth factor project, biochemical, small-molecule microarray, fluorescence 635/667 (AID 1087); conditions: higher = more signal;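 also: score merges spot fluorescence at 667nm with spot signal to noise ratio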
[11] = test system: PRMT1 (protein arginine N-methyltransferase 1); test: PRMT1 binders on small-molecule microarrays, primary screen, biochemical, small-molecule microarray, 635 nm fluorescence (AID 1088); conditions: small-molecule microarray binding, higher = more signal;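 also: binding of Prmt1 protein to compounds spotted on small-molecule microarray slides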
[12] = yeast growth modulation, basal conditions, primary screen, YJM789 clinical isolate, OD600, 24 h (AID 1089);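 also: growth of clinical yeast isolate S. cerevisiae YJM 789 seeded 1000 cells per well; test concentration not given here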; conditions: S. cerevisiae YJM789 growth, higher = more signal, called active from +8 up or from −8 down
[13] = fission yeast growth modulation, primary screen, strain 972, OD600, 24 h, no modulator (AID 1090);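 also: basal condition with compound alone and no growth modifier present; test concentration not given here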; conditions: S. pombe 972 growth, higher = more signal, called active from +8 up or from −8 down
[14] = S. cerevisiae growth modulation with rapamycin, primary screen, strain BY4716, OD600, 96 h (AID 1091); conditions: higher = more signal, called active from +8 up or from −8 down; also: test concentration not given here
[15] = target: Torsin-1A-interacting protein 2 (Homo sapiens) (UniProt Q8NFQ8); test: LULL1 binders on small-molecule microarray, primary screen, cell lysate, human LULL1 lysate, 635/667 nm fluorescence (AID 1092); conditions: hLULL1 lysate binding, 635 nm fluorescence, higher = more signal;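 also: probe is lysate of COS7 cells overexpressing human LULL1; score merges per-feature 667 nm fluorescence with signal-to-noise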
Torsin-1A-interacting protein 2 (Homo sapiens), sequence (Q8NFQ8 whole entry, looked up): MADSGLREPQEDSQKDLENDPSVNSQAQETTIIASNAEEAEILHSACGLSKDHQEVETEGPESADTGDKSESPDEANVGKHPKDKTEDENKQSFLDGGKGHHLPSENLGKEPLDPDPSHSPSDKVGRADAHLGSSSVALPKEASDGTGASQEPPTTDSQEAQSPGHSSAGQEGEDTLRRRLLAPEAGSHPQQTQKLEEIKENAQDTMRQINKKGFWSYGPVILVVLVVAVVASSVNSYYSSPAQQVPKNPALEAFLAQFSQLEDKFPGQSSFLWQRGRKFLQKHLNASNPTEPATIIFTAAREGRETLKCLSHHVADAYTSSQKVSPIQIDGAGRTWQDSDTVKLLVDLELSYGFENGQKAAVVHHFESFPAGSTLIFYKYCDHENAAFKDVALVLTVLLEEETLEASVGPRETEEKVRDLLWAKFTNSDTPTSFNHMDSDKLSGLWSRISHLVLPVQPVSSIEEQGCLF

[16] = E. coli growth modulation, two-sided OD650, primary screen, E. coli filamentation project, strain DRC41, 24 h (AID 1093); conditions: OD650, 24 h, higher = more signal, called active from +8 up or from −8 down;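 also: MC1000 strain lacking acrAB efflux and sulA so SOS filamentation is blocked; test concentration not given here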
[17] = small-molecule microarray binders of probe aLefty2, primary screen, biochemical, biotinylated probe, 635/667 nm fluorescence (AID 1094); conditions: higher = more signal;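 also: score merges spot fluorescence near 667 nm with spot signal-to-noise ratio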
[18] = test system: Noggin (protein binding on small-molecule microarray); test: Noggin binders on small-molecule microarray, primary screen, biochemical, 635/667 nm fluorescence (AID 1095); conditions: 635 nm fluorescence, higher = more signal;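 also: score merges 667 nm feature fluorescence with signal to noise over triplicate slides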
[19] = target: Neurogenic locus notch homolog protein 3 (Homo sapiens) (UniProt Q9UM47); test: NOTCH3 binders on small-molecule microarray, primary screen, biochemical, 635/667 nm fluorescence (AID 1096); conditions: NOTCH3 binding, 635 nm fluorescence, higher = more signal
Neurogenic locus notch homolog protein 3 (Homo sapiens), sequence (Q9UM47 whole entry, looked up): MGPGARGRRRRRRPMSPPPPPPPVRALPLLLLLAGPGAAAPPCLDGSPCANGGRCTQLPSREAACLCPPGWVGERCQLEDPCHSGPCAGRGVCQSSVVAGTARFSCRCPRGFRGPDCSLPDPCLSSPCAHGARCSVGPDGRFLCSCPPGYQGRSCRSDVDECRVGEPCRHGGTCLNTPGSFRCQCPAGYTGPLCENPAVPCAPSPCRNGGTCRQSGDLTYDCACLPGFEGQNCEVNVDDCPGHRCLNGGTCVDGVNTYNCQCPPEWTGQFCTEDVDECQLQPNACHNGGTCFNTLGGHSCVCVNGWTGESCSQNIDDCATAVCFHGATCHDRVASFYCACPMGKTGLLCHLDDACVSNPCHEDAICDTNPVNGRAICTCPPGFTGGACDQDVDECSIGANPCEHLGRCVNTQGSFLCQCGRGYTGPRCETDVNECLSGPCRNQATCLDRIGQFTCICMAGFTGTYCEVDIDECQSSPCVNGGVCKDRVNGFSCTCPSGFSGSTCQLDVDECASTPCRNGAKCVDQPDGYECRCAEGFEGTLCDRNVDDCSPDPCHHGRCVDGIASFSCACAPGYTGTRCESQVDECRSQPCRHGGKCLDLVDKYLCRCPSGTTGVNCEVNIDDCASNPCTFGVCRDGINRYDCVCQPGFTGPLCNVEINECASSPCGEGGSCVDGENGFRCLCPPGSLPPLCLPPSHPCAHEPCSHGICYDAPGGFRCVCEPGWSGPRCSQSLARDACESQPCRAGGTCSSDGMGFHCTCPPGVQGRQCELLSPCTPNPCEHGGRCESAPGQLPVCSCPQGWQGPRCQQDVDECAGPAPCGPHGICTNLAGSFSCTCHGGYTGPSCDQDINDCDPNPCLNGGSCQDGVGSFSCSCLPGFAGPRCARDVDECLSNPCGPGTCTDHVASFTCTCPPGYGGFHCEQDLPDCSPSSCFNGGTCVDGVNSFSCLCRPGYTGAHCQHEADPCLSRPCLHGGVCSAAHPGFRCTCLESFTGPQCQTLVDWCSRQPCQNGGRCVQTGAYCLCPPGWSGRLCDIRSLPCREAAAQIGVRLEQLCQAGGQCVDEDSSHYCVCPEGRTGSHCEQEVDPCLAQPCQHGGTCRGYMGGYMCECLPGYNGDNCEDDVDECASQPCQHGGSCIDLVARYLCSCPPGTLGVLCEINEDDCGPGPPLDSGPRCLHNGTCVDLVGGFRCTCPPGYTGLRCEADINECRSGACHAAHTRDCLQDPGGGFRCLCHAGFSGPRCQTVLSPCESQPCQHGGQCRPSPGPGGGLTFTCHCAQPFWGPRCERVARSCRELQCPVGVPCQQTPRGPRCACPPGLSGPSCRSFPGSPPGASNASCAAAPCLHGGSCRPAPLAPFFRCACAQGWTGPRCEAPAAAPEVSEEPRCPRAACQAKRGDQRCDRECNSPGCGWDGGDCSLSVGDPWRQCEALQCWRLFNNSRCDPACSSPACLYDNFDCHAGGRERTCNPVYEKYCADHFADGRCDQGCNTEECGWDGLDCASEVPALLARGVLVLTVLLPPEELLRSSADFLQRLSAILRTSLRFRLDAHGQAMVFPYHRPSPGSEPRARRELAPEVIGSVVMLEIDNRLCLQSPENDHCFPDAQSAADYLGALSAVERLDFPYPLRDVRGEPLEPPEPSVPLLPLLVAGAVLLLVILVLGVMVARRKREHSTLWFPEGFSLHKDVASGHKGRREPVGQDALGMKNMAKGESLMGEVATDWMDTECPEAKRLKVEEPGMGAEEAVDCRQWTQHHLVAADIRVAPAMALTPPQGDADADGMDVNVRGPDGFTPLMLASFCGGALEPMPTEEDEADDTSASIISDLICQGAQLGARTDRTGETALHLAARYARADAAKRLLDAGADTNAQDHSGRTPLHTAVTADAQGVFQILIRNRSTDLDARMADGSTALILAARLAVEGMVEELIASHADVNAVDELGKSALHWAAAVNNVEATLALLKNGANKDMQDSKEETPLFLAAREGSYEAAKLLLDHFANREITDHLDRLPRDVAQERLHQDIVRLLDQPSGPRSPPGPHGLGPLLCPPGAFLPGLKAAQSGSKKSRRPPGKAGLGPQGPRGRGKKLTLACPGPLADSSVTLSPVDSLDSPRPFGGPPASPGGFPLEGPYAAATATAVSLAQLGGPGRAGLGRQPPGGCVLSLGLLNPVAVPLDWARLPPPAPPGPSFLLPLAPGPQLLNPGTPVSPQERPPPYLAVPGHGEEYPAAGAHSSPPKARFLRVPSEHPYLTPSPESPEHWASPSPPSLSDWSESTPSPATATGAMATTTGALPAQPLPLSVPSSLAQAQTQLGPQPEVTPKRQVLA

[20] = small-molecule microarray binders of probe aEGFR, primary screen, biochemical, biotinylated probe, 635/667 nm fluorescence (AID 1097); conditions: higher = more signal;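 also: probe is a biotinylated anti-EGFR antibody binding compounds printed on slides; score combines fluorescence near 667 nm and signal to noise of each spot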

Row | SMILES | composite z-score [1] | composite z-score [2] | composite z-score [3] | composite z-score [4] | composite z-score [5] | composite z-score [6] | composite z-score [7] | z-score [8] | composite z-score [9] | composite z-score [10] | composite z-score [11] | z-score [12] | z-score [13] | z-score [14] | composite z-score [15] | z-score [16] | composite z-score [17] | composite z-score [18] | composite z-score [19] | composite z-score [20]
1 | C=C(COC)/C(=C/C[C@H](OC(=O)c1ccncc1)c1ccccc1OCCO)c1cnc2ccccc2c1 | -0.776 | 0.171 | -0.0524 | 1.18 | 1.34 | 1.47 | 1.24 | 1.01 (inactive) | 1.07 | -0.242 | 1.54 | -1.77 (inactive) | -0.997 (inactive) | -0.252 (inactive) | 2.94 | 0.395 (inactive) | -0.345 | 1.44 | 1.02 | 0.0024
2 | C=C(COC)/C(=C/C[C@H](OC(C)=O)c1ccc(OCCO)cc1)c1cc(C(=O)OC)ccc1OC | -0.391 | 1.91 | -0.1 | 1.03 | 0.277 | 0.697 | 1.24 | -0.658 (inactive) | 0.0308 | -0.476 | 1.53 | 0.092 (inactive) | -1.08 (inactive) | -0.656 (inactive) | 0.914 | 1.23 (inactive) | -0.119 | 1.68 | 0.794 | -0.126
3 | COC(=O)[C@@]1(Cc2ccc(OC)cc2)[C@H]2c3cc(C(=O)N(C)C)n(C[C@H](O)CO)c3C[C@H]2CN1C(=O)c1ccccc1 | 1.37 | 1.31 | 0.263 | 0.504 | 1.76 | 1.25 | 1.2 | 1.55 (inactive) | 1.73 | 0.284 | 0.0724 | 0.398 (inactive) | 0.251 (inactive) | 0.878 (inactive) | 2.92 | -1.02 (inactive) | 0.955 | -0.826 | 1.05 | 0.269
4 | [N-]=[N+]=Nc1ccccc1[C@@H]1OC(c2ccc(OCCCO)cc2)=N[C@]1(Cc1ccccc1)C(=O)NCC(O)CO (stereo not given in full) | 1.45 | 2.11 | 0.148 | 0.881 | 0.138 | 1.66 | 1.06 | -0.992 (inactive) | 1.25 | 0.28 | 1.55 | -0.281 (inactive) | -1.4 (inactive) | 1.32 (inactive) | 2.65 | 1.05 (inactive) | 0.589 | 0.244 | 0.0643 | 0.206
5 | CO[C@]12C=C(Br)[C@@H](C[C@@H]1c1cccc(C)c1)[C@@]1(CO1)C2=O | -0.233 | 0.0322 | -0.0718 | 0.211 | -0.217 | 0.518 | 0.0046 | 1.22 (inactive) | -0.221 | -0.0708 | 0.435 | -0.354 (inactive) | -5.17 (inactive) | -1.67 (inactive) | 0.469 | -0.0461 (inactive) | -0.145 | 0.569 | 0.537 | -0.115
6 | O=C1NC(=O)C2C1C=CC(C(O)c1cccc3ccccc13)N2Nc1ccc(Cl)cc1Cl (stereo not given) | 0.475 | -0.974 | -0.0752 | 0.51 | 1.49 | 1.53 | 1 | -0.716 (inactive) | 1.34 | -0.0994 | 0.811 | -1.94 (inactive) | -0.615 (inactive) | 2.56 (inactive) | 3.04 | -1.43 (inactive) | 0.162 | -0.339 | 1.04 | 0.131
7 | O=C1C2C=CC(C(O)c3ccc(Br)cc3)N(Nc3ccccc3F)C2C(=O)N1c1ccccc1 (stereo not given) | -0.436 | 0.536 | 0.0181 | 0.178 | 0.776 | 1.11 | 1.06 | -1.55 (inactive) | 0.68 | -0.0346 | 0.566 | -1.16 (inactive) | -0.435 (inactive) | -1.26 (inactive) | 2.97 | 0.569 (inactive) | -0.103 | -0.231 | 0.626 | -0.112
8 | COc1ccc([Si](C)(C)[C@@H]2[C@@H](CC(=O)N3Cc4ccccc4C[C@H]3CO)O[C@]3(C(=O)N(Cc4cccc(N5C(=O)c6cccc7cccc5c67)c4)c4ccccc43)[C@H]2C)cc1 | -0.345 | 0.822 | -0.0111 | 0.659 | 0.973 | 0.828 | 1.04 | -1.51 (inactive) | 0.593 | 0.0505 | 1.56 | -0.258 (inactive) | 0.93 (inactive) | 2.43 (inactive) | 1.6 | -0.342 (inactive) | -0.0144 | 1.08 | 1.09 | 0.0276
9 | COc1ccc([Si](C)(C)[C@@H]2[C@@H](CCO)O[C@]3(C(=O)N(Cc4ccc(N5CCCCC5=O)cc4)c4ccccc43)[C@H]2C)cc1 | -0.343 | 0.299 | 0.0344 | 0.913 | 0.0177 | 0.919 | 1.15 | -4.78 (inactive) | 0.203 | 0.0373 | 1.53 | -0.102 (inactive) | 0.0767 (inactive) | 3.05 (inactive) | 2.09 | 1.2 (inactive) | -0.181 | 0.731 | 1.11 | -0.0828
10 | Cc1ccc(S[C@]2(C(=O)NCC(F)(F)F)CC(=O)N(C3CCCCC3)[C@@H]2c2ccc(CO)cc2I)cc1 | -0.203 | 0.0659 | 0.0464 | 0.594 | 1.18 | 0.405 | 1.18 | -2.91 (inactive) | 0.233 | 0.213 | 1.54 | -0.332 (inactive) | -0.692 (inactive) | 1.23 (inactive) | 2.82 | 0.312 (inactive) | 0.171 | 0.456 | 1.14 | 0.0516
11 | O=C1C=C(c2ccccc2)C(=O)c2ccc([C@H]3Oc4ccccc4S(=O)(=O)N4CCC[C@@H]34)cc21 | -0.292 | -0.303 | -0.116 | -0.0019 | -0.405 | -0.775 | -0.87 | 2.5 (inactive) | -0.024 | 0.0659 | -0.208 | -0.818 (inactive) | -14.9 (active) | 0.696 (inactive) | -1.27 | 1.66 (inactive) | -0.18 | -0.144 | -0.272 | -0.119
12 | COC(=O)CCCCCCC(=O)Nc1ccc(NC(=O)CCCC[P+](c2ccccc2)(c2ccccc2)c2ccccc2)cc1 | -0.493 | 0.725 | -0.0639 | 0.695 | 0.336 | -0.31 | 0.166 | 0.789 (inactive) | 0.352 | -0.0296 | -0.148 | -1.65 (inactive) | -7.18 (inactive) | -0.786 (inactive) | -0.891 | -18.9 (active) | -0.232 | 1.23 | 0.973 | 0.0042
